# The full list was thinned out, with hits kept by preference.
# Sa growth inh: inhibitors of Staphylococcus aureus growth at 42 °C | AID 720641 | 170,000 tested, 0.53% active | S. aureus RN4220 growth, OD600, 20 h; active compounds read low | relative growth, % (no concentration beside the values);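 active means relative growth at most 50% at the other temperature and 20+ points below 30 °C, or under 10% at both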
# S aureus helic: S. aureus DNA helicase inhibition; 120,000 tested, 0.05% active; purified S. aureus helicase, fluorescence unwinding assay; inhibition, % (test concentration not listed); AID 485395; in the data active means inhibition above about 25%, passing the limit was not always enough;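 further: 0% = mean of negative control wells and 100% = mean of positive control wells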
# An asterisk follows results filed as active; . = not tested or not shown; ! = a repeat was not active.
SMILES,Sa growth inh,S aureus helic
Cc1cc(C)cc(OC(=O)CCN2C(=O)c3ccccc3C2=O)c1,-1.1*,17.0
C=CCN(CC=C)S(=O)(=O)c1ccc(C(=O)Nc2nnc(-c3ccc(OC)cc3OC)o2)cc1,94.4,8.0
CCCCN(CC)c1nc(N)c2c(N)nc(SCC(=O)O)cc2c1C#N,6.2*,-15.0
COC(=O)c1ccc(O)c(Sc2cc(C(=O)OC)ccc2O)c1,1.9*,3.0
O=C(O)Nc1cc(Cl)cc(Cl)c1,-0.4*,4.0
N#Cc1ccccc1S(=O)(=O)N1CCN(C(=O)CCc2cccs2)CC1,101.6,-9.0
CCN(C(=O)c1cn(-c2ccccc2)nc1-c1cccs1)c1ccccc1,71.9,-3.0
CCC(=O)Nc1nnc(-c2cccc(OC)c2)o1,0.6*,-3.0
Oc1c(C(Nc2ccccn2)c2ccccc2F)ccc2cccnc12 (stereo unspecified),17.1,.
CCSc1ccc(SC#N)s1,-0.4*,14.0
Cc1oc2c(c1C(=O)O)C(=O)c1ccccc1C2=O,11.4,2.0
O=C(/C=C\c1ccco1)Oc1cccc2cccnc12,1.6*,17.0
CN(C1=CC(=O)c2ccccc2C1=O)c1ccccc1,.,-4.0
O=C(Cc1ccc(Cl)cc1)Nc1cccc2nsnc12,.,-20.0
CCOC(=O)C(C#N)c1ccccn1 (stereo unspecified),107,.
Cc1ccccc1CN1CCN(CC(=O)NCCc2ccc(Cl)cc2)C1=O,94.5,6.0
O=C(CCc1nnc2ccc(N3CCCCC3)nn12)NCCc1c[nH]c2ccccc12,99.4,-24.0
COc1cc(Cc2cc(OC)c(C)cc2OC)c(OC)cc1C,97.8,.
Cc1cc(F)c(F)cc1C(=O)N1CCN(C)CC1,108.2,7.0
O=C1N=c2ccccc2=C1c1sc(Nc2cccc(C(F)(F)F)c2)nc1O,89.2,-4.0
O=C(Nc1ccccc1)C1C(=O)NC23CCCCC2C1c1ccccc1O3 (stereo unspecified),106.6,7.0
CC1=C(C(=O)N(C)C)C(c2ccc(Cl)cc2)NC(=O)N1 (stereo unspecified),101.5,0.0
N#Cc1ccccc1OC(=O)CCN1C(=O)c2ccccc2C1=O,102.5,9.0
Cc1ccc(CS(=O)(=O)c2ncc(Cl)c(C(=O)Nc3nc4ccc(C)cc4s3)n2)cc1,92.1,.
O=C1NC(=O)C2C1ON(c1ccc(Cl)cc1)C2c1ccccc1 (stereo unspecified),101.6,2.0
SMILES,Sa growth inh,S aureus helic
CCOC(=O)c1sc2nc(CN3CCOCC3)nc(NCC3COc4ccccc4O3)c2c1C (stereo unspecified),102.9,-18.0
C(=NCc1cccnc1)c1c2ccccc2cc2ccccc12,113.5,3.0
Clc1cc2c(c3ncccc13)OCN(CCC1=CCCCC1)C2,0.1*,11.0
O=C(Nc1nc(-c2ccncc2)cs1)c1ccc(Br)s1,.,4.0
CN(C)CCc1cc2c(c3c1ccc1ccccc13)OCO2,110,45*
O=C(/C=C/C(=O)c1ccccc1)c1ccccc1,-0.4*,32.0
O=C1c2ccccc2C(=O)c2c1oc1c3c(ccc21)OCN(C1CCCC1)C3,97.0,32.0
COC(=O)Cc1[nH]n(-c2nc3ccccc3s2)c(=O)c1C(C)=NC1CC1,102.1,13.0
CC[n+]1ccc(C)c2ccccc21,98.8,2.0
CC(=C\c1ccccc1)/C=C1/SC(=S)N(C2CCCCC2)C1=O,99.2,8.0
COc1nc(OC)nc(N2CCN(c3cc(C)ccc3C)CC2)n1,91.7,7.0
COC(=O)C(Sc1c[nH]c2ccccc12)(C(F)(F)F)C(F)(F)F,0.0*,42.0
COc1cccc(OC)c1C(=O)Nc1ccc(N2CCN(C(C)=O)CC2)c(Cl)c1,43.4,-3.0
Cc1ccc(-n2nnc(C(N)=O)c2N)cc1,92.3,11.0
CN(Cc1ccccc1)Cn1nc(-c2ccccc2)oc1=S,66.6,-7.0
CC(=O)Nc1ccc(S(=O)(=O)Nc2ccc([N+](=O)[O-])cc2)cc1,77.0,.
CCc1ccc(NC(=O)c2ccc(NC(=O)CCS(=O)(=O)c3cccs3)cc2)cc1,98.2,15.0
COC(=O)c1n[nH]n(-c2cc(Cl)cc(Cl)c2)c1=O,89.7,.
CCCN(CCC)Cn1nc(-c2ccc3c(c2)OCO3)oc1=S,38.8*,12.0
O=C(O)/C=C\C(=O)Nc1ccccc1SCC(O)Cn1ccc(C(F)(F)F)n1 (stereo unspecified),90.8,.
CCOC(=O)c1sc(-c2ccc(F)cc2)cc1N,48.2*,-6.0
CCc1c(C)sc2c1CCN(C(=O)Nc1cc(C)cc(C)c1)C2c1ccccc1 (stereo unspecified),89.3,.
Cc1nn(-c2ccccc2)c2sc(C(=O)NN3CCOCC3)cc12,106.5,15.0
CC[n+]1c(/C=C/Nc2ccccc2)sc2ccccc21,103.0,8.0
O=C(NCSCc1cccc(C(F)(F)F)c1)Nc1ccc(F)c(Cl)c1,9.0*,.
SMILES,Sa growth inh,S aureus helic
CCSc1ncc(Cl)c(C(=O)N(Cc2ccccc2)Cc2ccco2)n1,94.5,.
O=C(/C=C/c1ccccc1)Oc1ccc2oc(=O)sc2c1,122.4,16.0
CCOc1ccc(CCNC(=O)c2ccc(CS(=O)Cc3cccc(Cl)c3)o2)cc1 (stereo unspecified),24*,.
Cc1cc2cc(CNC(=O)CCCc3ccccc3)ccc2[nH]1,.,12.0
CCC1CCCCN1C(=O)Cn1cc(S(=O)(=O)N(C)C)ccc1=O (stereo unspecified),96.7,29.0*
Cc1ccc(N=Cc2c[nH]c3ccccc23)nc1,87.5,1.0
N#C/C(=C\N1CCN(c2ccccc2)CC1)S(=O)(=O)c1ccccn1,102.1,-19.0
CN(C)C(=O)/C=C/c1ccc2c(c1)OCO2,92.6,-1.0
N#CC(C#N)=NNc1ccccc1C(N)=O,-0.5*,21.0
Cc1c(C#N)c(N)n(C2CCCCC2)c1C,85.4,-52.0
COc1ccc(OC(=O)c2cc(-c3ccc4c(c3)OCCO4)on2)cc1,97.2,.
CCOc1ccc(Nc2nc3ccccc3s2)cc1,94.8,-11.0
COc1ccc(CN2COc3ccc(OC)cc3C2)cc1,101.8,6.0
Cc1ccc(N2C(=O)Nc3ccccc3C2(O)C(=O)N2CC(C)CC(C)C2)cc1C (stereo unspecified),105.4,-10.0
O=C1c2ccccc2C(=O)c2c1oc1c3c(ccc21)OCN(C1CCS(=O)(=O)C1)C3 (stereo unspecified),7.6*,27.0
Cc1[nH]c2ccc(C(=O)NCC3CCCO3)cc2c1C (stereo unspecified),102.9,29.0*
CCCN=c1cc(-c2ccccc2)oc2ccc(C)cc12,109.0,65.0*
Cc1ccc(C)n1-c1ccc(SCC(=O)O)cc1,89.0,42.0*
COc1ccc(Br)cc1COC(=O)C1c2ccccc2Oc2ccccc21,94.1,.
O=c1c(=S)[nH]ccn1-c1ccccc1,55.4,23.0
COc1ccc(CNC(=O)Cn2cnc3ccccc32)cc1OC,82.3,41.0*
CN(C)c1ccc(O)c2c1C[C@H]1C[C@H]3[C@H](N(C)C)C(=O)C(C(N)=O)=C(O)[C@@]3(O)C(=O)C1=C2O,-0.4*,.
O=C(Cn1ncc2ccsc2c1=O)N1CCN(c2cccc(Cl)c2)CC1,102.0,14.0
CCC(=O)Nc1nc2c(s1)CSc1ccccc1-2,6.6*,26.0
O=C(Nc1ccccc1N1CCCC1)C1COc2ccccc2O1 (stereo unspecified),79.2,8.0
O=c1c2c(-c3cccs3)csc2[nH]c(=S)n1-c1ccccc1,108.4,3.0
N=C1/C(=C2\Nc3ccccc3S2)CC(=O)N1Cc1ccco1,41.1,-24.0
C/C(=N\NC(N)N)C1CCCCCCCCCCC1,-0.4*,0.0
CCOC(=O)c1cn(C2CC2)c2c(F)c(F)c(F)cc2c1=O,117.1,-3.0

# Source: PubChem
